Laboratory results taken from PubChem BioAssay (Tox21).
Inconclusive results are not listed. Activity calls are given as the source filed them. Unless noted, calls come from the whole dose curve; as a rule, active = well fitted curve in the direction sought with a large enough effect in the repeat runs; inconclusive = weak or mixed curves; inactive = no such curve, though single readings can be large; an effect the other way counts as inactive or inconclusive.

Legend:
[1] = qHTS assay to identify small molecule antagonists of the estrogen related receptor (ERR) signaling pathway from Tox21 library - cell viability counter screen (AID 1224834); note: nearly all actives have a fitted effect of over 30% in size
Method in brief: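 CellTiter-Fluor fluorescence, read after 30 min at 37 C, measures viability of ERR cells. Cells plated at 2,000/well and incubated 6 h before pin-tool compound addition, then exposed 17.5 hours at 37 C.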

[2] = biological target: Luciferin 4-monooxygenase (Photinus pyralis) (UniProt P08659); test: qHTS assay to identify small molecule inhibitors of firefly luciferase (AID 1224835); note: nearly all actives have a fitted effect of over 25% in size; note: potency is the fitted concentration of half-maximal effect
Chain of Luciferin 4-monooxygenase (Photinus pyralis) (P08659 whole entry, looked up): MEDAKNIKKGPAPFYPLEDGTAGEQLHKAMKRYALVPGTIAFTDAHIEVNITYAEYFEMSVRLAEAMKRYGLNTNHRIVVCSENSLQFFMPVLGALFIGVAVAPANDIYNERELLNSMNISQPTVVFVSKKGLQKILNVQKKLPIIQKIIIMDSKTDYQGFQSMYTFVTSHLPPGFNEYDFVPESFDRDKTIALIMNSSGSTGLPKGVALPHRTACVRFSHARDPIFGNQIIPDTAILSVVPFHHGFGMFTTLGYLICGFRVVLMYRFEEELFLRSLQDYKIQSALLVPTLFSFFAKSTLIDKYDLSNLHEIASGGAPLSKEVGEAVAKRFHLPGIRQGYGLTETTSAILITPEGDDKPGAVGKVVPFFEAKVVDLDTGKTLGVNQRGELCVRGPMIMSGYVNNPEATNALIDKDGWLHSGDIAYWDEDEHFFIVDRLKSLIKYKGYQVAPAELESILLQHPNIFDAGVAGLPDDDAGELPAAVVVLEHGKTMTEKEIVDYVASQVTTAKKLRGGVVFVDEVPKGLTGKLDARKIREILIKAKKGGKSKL
Method in brief: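 Biochemical qHTS: compounds run as interplate titrations against purified firefly enzyme, with D-luciferin and ATP each at its KM concentration. Light output recorded by CCD imaging.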

[3] = qHTS assay to identify small molecule agonists of the constitutive androstane receptor (CAR) signaling pathway - cell viability counter screen (AID 1224836); note: nearly all actives have a fitted effect of over 45% in size
Method in brief: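 HepG2 cells stably carrying hCAR and a CYP2B6-2.2kb reporter; 15-concentration compounds plus PK11195 (final 0.75 uM), 23 hr at 37 C/5% CO2. Viability read by CellTiter-Fluor fluorescence.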

[4] = qHTS assay to identify small molecule antagonists of the constitutive androstane receptor (CAR) signaling pathway - cell viability counter screen (AID 1224837); note: nearly all actives have a fitted effect of over 45% in size
Method in brief: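 Cytotoxicity counter-screen: CellTiter-Fluor fluorescence after 23 h compound exposure (15-point qHTS) in double-stable HepG2-CYP2B6-hCAR cells, with 50 nM CITCO added.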

[5] = biological target: Nuclear receptor subfamily 1 group I member 3 (Homo sapiens) (UniProt Q14994); test: qHTS assay to identify small molecule agonists of the constitutive androstane receptor (CAR) signaling pathway (AID 1224839); note: nearly all actives have a fitted effect of over 15% in size; note: potency is the fitted concentration of half-maximal effect;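 for activation: HepG2 cells stably carrying human CAR and a CYP2B6 luciferase reporter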
Chain of Nuclear receptor subfamily 1 group I member 3 (Homo sapiens) (Q14994 whole entry, looked up): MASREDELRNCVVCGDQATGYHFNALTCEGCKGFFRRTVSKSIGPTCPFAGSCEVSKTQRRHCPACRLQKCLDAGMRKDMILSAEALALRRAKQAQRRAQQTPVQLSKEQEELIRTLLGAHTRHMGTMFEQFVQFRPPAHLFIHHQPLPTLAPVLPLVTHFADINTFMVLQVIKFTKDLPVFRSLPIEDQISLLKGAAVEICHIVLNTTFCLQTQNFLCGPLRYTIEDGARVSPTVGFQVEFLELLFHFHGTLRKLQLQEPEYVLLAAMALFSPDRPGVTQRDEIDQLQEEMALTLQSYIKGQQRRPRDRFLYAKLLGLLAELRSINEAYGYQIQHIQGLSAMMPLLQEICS
Method in brief: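 HepG2 cells stably co-transfected with hCAR and a CYP2B6-2.2kb luciferase reporter; compounds at 15 concentrations with 0.75 uM PK11195 present. After 24 hr at 37 C, luciferase read by ONE-Glo luminescence.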

[6] = qHTS assay to identify small molecule antagonists of the estrogen related receptor signaling pathway with the pleiotropic PPARgamma coactivator (PGC) from Tox21 10K library - cell viability counter screen (AID 1224840; active = well fitted cell-killing curve with a large enough effect in the repeat runs, not every such curve was filed as active; note: nearly all actives have a fitted effect of over 40% in size)
Method in brief: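 Counter-screen for cytotoxicity: after 17.5 h compound exposure at 37 C, CellTiter-Fluor reagent added to PGC/ERR cells for 30 min and fluorescence read. Cells were seeded at 2,000 per well 6 h before dosing.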

[7] = qHTS assay to identify small molecule antagonists of the estrogen related receptor signaling pathway with the pleiotropic PPARgamma coactivator (PGC) from Tox21 10K library (AID 1224841; call rule not given here; note: actives are mostly falling curves and most rising ones were filed inactive; nearly all actives have a fitted effect of over 50% in size)
Method in brief: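 Luminescence (One-Glo, 30 min at room temperature) after 18 h compound treatment at 37 C of PGC/ERR reporter cells plated at 2,000 cells/well and settled 6 h beforehand.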

[8] = qHTS assay to identify small molecule agonists of the estrogen related receptor signaling pathway with the pleiotropic PPARgamma coactivator (PGC) from Tox21 10K library (AID 1224842); note: nearly all actives have a fitted effect of over 15% in size
Method in brief: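 PGC/ERR reporter cell line, 2,000 cells per well, incubated 6 h at 37 C before 23 nL compound in DMSO was added. After 18 h at 37 C, One-Glo luminescence read following 30 min at room temperature.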

[9] = biological target: Thyrotropin receptor (Homo sapiens) (UniProt P16473); test: qHTS assay to identify small molecule agonists of the thyroid stimulating hormone receptor (TSHR) signaling pathway (AID 1224843; calls by dose curve; note: nearly all actives have a fitted effect of over 45% in size)
Chain of Thyrotropin receptor (Homo sapiens) (P16473 whole entry, looked up): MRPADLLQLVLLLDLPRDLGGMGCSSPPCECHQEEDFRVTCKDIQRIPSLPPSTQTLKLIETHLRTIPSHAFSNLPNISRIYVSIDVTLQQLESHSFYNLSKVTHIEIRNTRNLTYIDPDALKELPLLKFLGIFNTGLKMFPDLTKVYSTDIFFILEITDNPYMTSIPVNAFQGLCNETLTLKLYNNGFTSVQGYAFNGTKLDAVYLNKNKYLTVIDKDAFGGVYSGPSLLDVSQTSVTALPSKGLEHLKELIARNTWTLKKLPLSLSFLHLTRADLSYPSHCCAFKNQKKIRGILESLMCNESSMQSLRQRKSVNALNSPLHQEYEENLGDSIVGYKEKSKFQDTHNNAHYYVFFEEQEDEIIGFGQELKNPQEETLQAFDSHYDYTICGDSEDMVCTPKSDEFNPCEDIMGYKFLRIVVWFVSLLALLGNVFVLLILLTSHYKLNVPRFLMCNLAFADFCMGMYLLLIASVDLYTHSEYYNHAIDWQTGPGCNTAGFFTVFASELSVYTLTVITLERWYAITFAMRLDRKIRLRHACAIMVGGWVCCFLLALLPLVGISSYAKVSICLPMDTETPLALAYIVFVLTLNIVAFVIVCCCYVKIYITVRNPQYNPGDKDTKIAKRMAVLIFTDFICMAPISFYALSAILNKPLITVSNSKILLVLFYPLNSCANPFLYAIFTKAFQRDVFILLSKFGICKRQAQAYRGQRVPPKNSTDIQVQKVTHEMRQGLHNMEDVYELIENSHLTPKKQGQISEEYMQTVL
Method in brief: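 HEK293/TSHR, 800 cells/well; cpd 30 min RT; add cAMP-d2 + anti-cAMP-cryptate, 1 h RT; fluorescence read on plate reader. 15-pt titration, n=3.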

[10] = qHTS assay to identify small molecule agonists of the hypoxia (HIF-1) signaling pathway - cell viability counter screen (AID 1224844; calls by dose curve; note: nearly all actives have a fitted effect of over 50% in size)
Method in brief: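 Cytotoxicity measured by CellTiter-Glo ATP luminescence in the wells also read for beta-lactamase signal. Cells were HRE-bla ME-180 (2,000/well, 0.5% dialyzed FBS), exposed to compounds for 17 h at 37C.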

[11] = qHTS assay to identify small molecule agonists of H2AX (AID 1224845; active = well fitted activation curve with a large enough effect in the signal ratio in the repeat runs, not every such curve was filed as active; the % refers to the signal ratio)
Method in brief: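 Wild-type CHO-K1 cells, plated overnight, exposed 3hr at 37C to 15 concentrations (0.76% DMSO final). Lysed, then HTRF anti-pH2AX (S139) cryptate and anti-H2AX-d2 antibodies, 24 hr room temperature; 665/620 nm emission read.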

[12] = qHTS assay to identify small molecule agonists of the hypoxia (HIF-1) signaling pathway (AID 1224846; active = well fitted activation curve with a large enough effect in the signal ratio in the repeat runs, not every such curve was filed as active; the % refers to the signal ratio)
Method in brief: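 Compounds added to ME-180 cells carrying hypoxia-response-element beta-lactamase reporter (0.5% dialyzed FBS, 5 h preplating), 17 h at 37C; agonist activity detected by CCF4-AM B/G FRET read-out.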

[13] = qHTS assay to identify small molecule agonists of H2AX - cell viability counter screen (AID 1224847; calls by dose curve; note: top concentration of the series differs between compounds; nearly all actives have a fitted effect of over 30% in size)
Method in brief: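 CHO-K1 cells plated overnight at 37C, then exposed 3 h at 37C to compounds at 15 concentrations (0.76% DMSO final). Viability by CellTiter-Glo luminescence after 30 min at room temperature.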

[14] = qHTS assay to identify small molecule antagonists of the estrogen related receptor (ERR) signaling pathway from Tox21 library (AID 1224848); note: nearly all actives have a fitted effect of over 50% in size
Method in brief: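 Compounds dissolved in DMSO are pin-transferred onto ERR reporter cells (2,000 per well) that have settled for 6 h at 37 C. Plates then incubate 18 h at 37 C before ONE-Glo luciferase reagent and a luminescence read 30 min later.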

[15] = qHTS assay to identify small molecule agonists of the estrogen related receptor (ERR) signaling pathway from Tox21 library (AID 1224849; calls by dose curve; note: nearly all actives have a fitted effect of over 15% in size); details: ERR reporter cell line, ONE-Glo luciferase, 18 h; at 92.4 µM (top of the series) unless noted
Method in brief: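 Luminescent agonist read-out (One-Glo, 30-minute room-temperature incubation) following 18-hour compound treatment at 37 C of the ERR cell line, which had been plated 6 hours before dosing.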

[16] = qHTS RealTime-Glo MT Cell Viability Assay in HepG2 cells - 24 hour (AID 1224867); note: nearly all actives have a fitted effect of over 50% in size
Method in brief: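 HepG2 cells were seeded at 600 cells/well together with NanoLuc luciferase and a cell-permeant prosubstrate, preincubated 5 h at 37 C/5% CO2, then pin-dosed with compounds in DMSO. Nonlytic luminescence from viable cells was read at each time point.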

[17] = qHTS RealTime-Glo MT Cell Viability Assay in HEK293 cells - 32 hour (AID 1224868)
Method in brief: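 HEK293 cells were seeded at 600 cells/well together with NanoLuc luciferase and cell-permeant prosubstrate, preincubated 5 h at 37 C/5% CO2, then given compound in DMSO by pintool. Luminescence from viable-cell prosubstrate reduction was read repeatedly over 40 h.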

[18] = A CellTox Green Cytotoxicity Assay to monitor cytotoxicity in HEK293 cells - 0 hour (AID 1224869); note: nearly all actives have a fitted effect of over 50% in size
Method in brief: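 Fluorescence from a DNA-binding dye excluded by viable cells was measured repeatedly in the same HEK293 wells (600 cells/well) during continuous compound exposure at 37 C. Each assay gives one read point: 0, 8, 16, 24, 32 or 40 h.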

[19] = qHTS RealTime-Glo MT Cell Viability Assay in HepG2 cells - 40 hour (AID 1224870); note: nearly all actives have a fitted effect of over 50% in size
Method in brief: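 HepG2 cells (600/well) mixed with RealTime-Glo MT reagent, settled 5 h at 37 C/5% CO2 before compound addition. Nonlytic NanoLuc luminescence from viable-cell prosubstrate reduction read repeatedly during 40 h treatment at 37 C.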
% is set by controls: 0 for no effect and ±100 for the full control effect.

O=S1(=O)OCCO1
inactive: Potency [1] | Potency [2] | Potency [3] | Potency [4] | Potency [5] | Potency [6] | Potency [7] | Potency [8] | Potency [9] | Potency [10] | outcome [11] | outcome [12] | Potency [13] | Potency [14] | activity change, positive = activation [15] 5.54% | Potency [16] | Potency [17] | outcome [18] | Potency [19]

C=CCN1CC[C@]23CCCC[C@H]2[C@H]1Cc1ccc(O)cc13
inactive: Potency [1] | Potency [2] | Potency [3] | Potency [4] | Potency [5] | Potency [6] | Potency [7] | Potency [8] | Potency [9] | Potency [10] | outcome [11] | Potency [13] | Potency [14] | activity change, positive = activation [15] 5.12% [at 42.5 µM] | Potency [16] | Potency [17] | outcome [18] | Potency [19]

CCc1cc(OC)c(C[C@H](C)N)cc1OC
inactive: Potency [1] | Potency [2] | Potency [3] | Potency [4] | Potency [5] | Potency [6] | Potency [9] | Potency [10] | outcome [12] | Potency [13] | Potency [16] | Potency [17] | outcome [18] | Potency [19]

CCOC(=O)Nc1cccc(OC(=O)Nc2ccccc2)c1
active: Potency [2] 31.7 µM | Potency [5] 30.6 µM
inactive: Potency [1] | Potency [3] | Potency [4] | Potency [6] | Potency [9] | Potency [10] | outcome [12] | Potency [13] | Potency [16] | Potency [17] | outcome [18] | Potency [19]

Cc1cc(OC(=O)N(C)C)nn1C(=O)N(C)C
inactive: Potency [1] | Potency [2] | Potency [3] | Potency [4] | Potency [5] | Potency [6] | Potency [9] | Potency [10] | outcome [12] | Potency [13] | Potency [16] | Potency [17] | outcome [18] | Potency [19]

CC(Cc1ccccc1)NCCCCl (stereo unspecified)
inactive: Potency [1] | Potency [2] | Potency [3] | Potency [4] | Potency [5] | Potency [6] | Potency [9] | Potency [10] | outcome [11] | outcome [12] | Potency [13] | Potency [16] | Potency [17] | outcome [18] | Potency [19]

Cn1c(CCCC(=O)O)nc2cc(N(CCCl)CCCl)ccc21
inactive: Potency [1] | Potency [2] | Potency [3] | Potency [4] | Potency [5] | Potency [6] | Potency [7] | Potency [8] | Potency [9] | Potency [10] | outcome [11] | outcome [12] | Potency [13] | Potency [14] | activity change, positive = activation [15] -8.11% [at 42.5 µM] | Potency [16] | Potency [17] | outcome [18] | Potency [19]

Brc1c(Br)c(Br)c(Br)c(Br)c1Br
inactive: viability change, negative = cytotoxic [1] 3.18% [at 8.39 µM] | activity change, negative = inhibition [2] -3.44% [at 10.5 µM] | viability change, negative = cytotoxic [3] 3.28% [at 8.39 µM] | activity change, negative = cytotoxicity [4] -3.15% [at 8.39 µM] | activation [5] -2.38% [at 8.39 µM] | viability change, negative = cytotoxic [6] -4.4% [at 8.39 µM] | activation [9] 1.42% [at 8.39 µM] | activity change, negative = cytotoxicity [10] -35.3% [at 6.97 µM] | activation [12] -0.641% [at 7.01 µM] | activity change, negative = cytotoxicity [13] -1.61% [at 14 µM] | activity change, negative = cytotoxicity [16] -11.6% [at 6.97 µM] | cytotoxicity [18] 20.1% [at 6.97 µM] | activity change, negative = cytotoxic [19] -3.64% [at 6.97 µM]
